Here are results for 55 compounds from PubChem BioAssay AID463082 (The Scripps Research Institute Molecular Screening Center, 2010).

In all, about 330,000 compounds went through this assay and about 4,900 (1.5%) were called active. The sample as a whole holds a higher share of actives than the screen did. Unmarked numbers belong to inactive results.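 How the source made its calls: active means inhibition above the mean inhibition across the screen plus 3 SD (cut at about 25% in these data); inactive means the rest.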

The test deals with Platelet-activating factor acetylhydrolase (Homo sapiens) (UniProt Q13093). As to the kind of experiment: pPAFAH enzyme inhibitors, primary screen, biochemical, fluorescence polarization, human (AID 463082).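 Further: inhibitors block binding of the rhodamine activity-based probe so polarization drops; 0% = enzyme with DMSO and 100% = wells lacking pPAFAH.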 The note with it: recombinant pPAFAH, FP-rhodamine probe fluorescence polarization; at 3.39 µM; active compounds read high. (Polarisation of emitted light reports the rotation of a fluorescent probe.)
Chain of Platelet-activating factor acetylhydrolase (Homo sapiens) (Q13093 whole entry, looked up): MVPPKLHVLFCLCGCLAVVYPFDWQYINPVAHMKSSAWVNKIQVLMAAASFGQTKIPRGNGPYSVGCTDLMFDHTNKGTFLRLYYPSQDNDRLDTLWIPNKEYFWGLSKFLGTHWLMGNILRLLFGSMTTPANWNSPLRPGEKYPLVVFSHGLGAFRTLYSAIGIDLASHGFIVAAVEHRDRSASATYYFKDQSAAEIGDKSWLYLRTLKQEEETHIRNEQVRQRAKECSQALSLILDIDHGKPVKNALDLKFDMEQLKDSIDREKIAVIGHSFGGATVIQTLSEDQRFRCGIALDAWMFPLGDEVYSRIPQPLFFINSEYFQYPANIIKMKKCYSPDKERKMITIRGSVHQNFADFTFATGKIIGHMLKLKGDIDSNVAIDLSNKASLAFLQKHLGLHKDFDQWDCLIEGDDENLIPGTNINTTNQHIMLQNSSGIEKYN
In general, inhibition refers to the change of the read-out against control, counted positive when it falls. On to `CC1CCC(NC(=O)C2c3ccccc3C(=O)N2Cc2ccc3c(c2)OCO3)CC1` (stereo not given), for which the inhibition is -0.02%.

As to `Cc1ccccc1CS(=O)(=O)CC1(O)CCN(C(=O)c2cccc(C(F)(F)F)c2)CC1`, the inhibition was -7.07%.

Turning to `CCN(Cc1ccccc1)C(=O)Cc1ccc(OC)c(S(=O)(=O)N2CCOCC2)c1`, the inhibition was -1.51%.

On to `OCCC1CN(Cc2cccc(O)c2)CCN1CCc1ccccc1` (stereo not given), for which the inhibition was -5.11%.

As for `Cc1ccccc1NC(=O)CCNS(=O)(=O)c1ccc2[nH]c(=O)oc2c1`, the inhibition was 0.18%.

On to `O=c1cc(CN2CCN(S(=O)(=O)/C=C/c3ccccc3)CC2)c2ccc(O)cc2o1`, for which the inhibition was 2.78%.

As for `CCN(CC)S(=O)(=O)c1ccc(N2CCOCC2)c(NC(=O)C(C)Oc2ccc(F)cc2)c1` (stereo not given), the inhibition is 10.3%.

Consider `O=C(O)c1cccc(NC(=S)N/N=C/c2c[nH]c3ccccc23)c1`, for which the inhibition was 26.4% (active).

On to `C=C(C)CNC(=O)c1ccc(OC2CCN(C(=O)COC)CC2)cc1`, for which the inhibition was -1.41%.

As to `Cc1cc(C)cc(NS(=O)(=O)c2ccc(F)cc2)c1`, the inhibition is 5.58%.

For the compound `NS(=O)(=O)c1ccccc1NC(=O)c1c(O)c2ccccc2[nH]c1=O`, the inhibition was -4.47%.

Turning to `CCOC(=O)CNC(=O)CSc1ncccc1-c1nc2ccccc2[nH]1`, the inhibition was 3.09%.

For `COCCNC(=O)Nc1ccc2nc(-c3ccco3)c(-c3ccco3)nc2c1`, the inhibition was 75.6% (active).

On to `Cc1cc(C)c(-c2c(O)c3ccccc3n(C)c2=O)c(C)c1`, for which the inhibition is -0.19%.

Turning to `Cc1ccc(N=C2NC(=O)/C(=C/C=C/c3ccco3)S2)cc1C`, the inhibition was 57.3% (active).

Consider `CCCCN1C(=O)CCC(C(=O)O)C1c1ccc(OC)cc1` (stereo not given), for which the inhibition is 2.74%.

As to `O=C(NC(=S)Nc1ccc(Cl)c(C(=O)O)c1)c1cncc(Br)c1`, the inhibition was 0.25%.

On to `O=c1nc2s/c(=C\c3ccco3)c(=O)n2nc1Cc1ccccc1`, for which the inhibition was 25.7% (active).

`CC(C)CNC(=O)C(=O)Nc1ccc(N(C)C)cc1`: the inhibition was -8.71%.

`Cc1ccc(C(=O)N/C(=C\c2ccco2)C(=O)NC2CCS(=O)(=O)C2)cc1` (stereo not given): the inhibition is -1.45%.

Regarding `COc1ccccc1C(=O)Nc1cccc(C(=O)N2CCOCC2)c1`, the inhibition is -0.6%.

Consider `O=C(Nc1ccc(F)cc1)N1CCN(c2ccc(F)cc2)CC1`, for which the inhibition was -4.2%.

For the compound `Cc1ccc(S(=O)(=O)Oc2ccc(/C=N/NC(=O)c3c(Cl)cnn3C)cc2)cc1`, the inhibition was 4.46%.

On to `Cc1ccccc1CN1C[C@@H]2C[C@@H](c3cn(C)nc3-c3ccccc3)N3CCC[C@@]23C1=O`, for which the inhibition was 8.05%.

For `Cc1snc(SCc2c(F)cccc2Cl)c1C#N`, the inhibition was 24.7% (active).

Take `O=C1Cc2cc(S(=O)(=O)Nc3cccc(F)c3)ccc2N1`: the inhibition is 24.4%.

In the case of `O=C(NC1CCCC1)c1cc(-c2ccccc2)on1`, the inhibition was 8.25%.

Regarding `Cc1ccccc1C(=O)Nc1cccc(-c2nnc(SCC(=O)O)n2C)c1`, the inhibition was -1.6%.

In the case of `Cc1c(S(=O)(=O)NCc2ccccc2)c(=O)n(C)c(=O)n1C`, the inhibition is 3.56%.

`O=C(CN1C(=O)NC2(CCCCC2)C1=O)N1CCN(C(=O)c2cccs2)CC1`: the inhibition was 2.46%.

In the case of `O=C(NOCc1ccccc1)c1cccc([N+](=O)[O-])c1`, the inhibition was 7.75%.

Turning to `OC(CNCC1CCCO1)Cn1c2ccc(Br)cc2c2cc(Br)ccc21` (stereo not given), the inhibition was 60% (active).

As for `CC1C(=O)Nc2ccc(S(=O)(=O)N3CCN(c4ccccc4F)CC3)cc2NC1=O` (stereo not given), the inhibition is 7.62%.

With `COc1cccc(NS(=O)(=O)c2ccc3[nH]cc(C(=O)NCCCOC(C)C)c(=O)c3c2)c1`, the inhibition is 29% (active).

As for `Oc1ccc2ccccc2c1N=Nc1nccs1`, the inhibition is 17.6%.

Regarding `COc1ccc(S(=O)(=O)NCC(c2ccco2)N2CCOCC2)cc1` (stereo not given), the inhibition was -0.61%.

For the compound `O=[N+]([O-])c1ccccc1SNc1ccccn1`, the inhibition was 3.58%.

On to `CCOC(=O)c1sc(NC(=O)COc2ncnc3ccccc23)c(C(=O)OCC)c1C`, for which the inhibition was 0.72%.

Take `O=C(CNC(=O)c1n[nH]c2ccccc12)Nc1cc(Cl)ccc1Cl`: the inhibition was -4.9%.

For the compound `Cc1ccc(S(=O)(=O)N(CC(=O)Nc2cccnc2)c2ccc(Br)cc2)cc1`, the inhibition is 3.28%.

As for `Cc1cc(C)cc(OCC(=O)OCC(=O)NC2CCCC2)c1`, the inhibition was 21.4%.

As for `CC1=C(/C=C/C(C)=C/C=C/C(C)=C/C=C/C=C(C)/C=C/C=C(C)/C=C/C2=C(C)CCCC2(C)C)C(C)(C)CCC1`, the inhibition was 18.3%.

On to `CCCCNS(=O)(=O)c1ccc2nc(SCC(=O)Nc3cc(C)cc(C)c3)[nH]c2c1`, for which the inhibition is -1.99%.

With `COc1ccc(/C=C/C(=O)c2ccc(NS(=O)(=O)c3ccc(C)cc3)cc2)cc1O`, the inhibition was 23.6%.

For `CN(C)S(=O)(=O)c1ccc(N2CCCC2)c(C(=O)NCc2ccccc2)c1`, the inhibition is 27.1% (active).

Regarding `Cc1ccc(S(=O)(=O)NCc2csc(C)n2)c(C)c1`, the inhibition is 57.6% (active).

As for `CC(=O)Nc1cccc(C(=O)OCC(=O)Nc2nnc(-c3ccccc3)o2)c1`, the inhibition is 5.98%.

On to `COC(=O)c1ccc(CNC(=O)c2ccc3oc(C(C)C)nc3c2)cc1`, for which the inhibition is -0.67%.

For the compound `O=C(NCCCO)/C(=C\C=C\c1ccccc1)NC(=O)c1ccccc1Cl`, the inhibition is 5.51%.

Regarding `Nc1cccc(S(=O)(=O)Nc2ccc(SC(F)F)cc2)c1`, the inhibition is 26.6% (active).

With `CCCc1cc(=O)[nH]c(SCC(=O)c2c(N)n(CC(C)C)c(=O)n(C)c2=O)n1`, the inhibition was 0.06%.

Take `CC1CCCCC1NC(=O)COC(=O)Cc1ccc(Cl)cc1` (stereo not given): the inhibition is 35.3% (active).

For `O=C(N/N=C/c1cccnc1)c1cc2ccccc2cc1O`, the inhibition was 58% (active).

With `Cc1cc2nc(C(F)(F)F)cc(-c3cccs3)n2n1`, the inhibition is -3.12%.

As for `Cc1ccc(S(=O)(=O)NCc2cn3ccsc3n2)c(C)c1`, the inhibition is 3.63%.
